Measured values reported in PubChem BioAssay (EPA / NIEHS).
Records with an inconclusive call do not appear. Some structures have more than one record in an assay (separate samples or runs), and their calls can disagree. The source made the active and inactive calls. The calls were made as follows, unless noted: active = hit-call score of the fitted dose curve at least 0.9, where 1 is the maximum; inactive = score below 0.9.

Key:
[1] = tested on: DIO1 (gene 1733); assay: CCTE_GLTED_hDIO1: CCTE's human Deiodinase 1 (DIO1) Inhibition Assay, Great Lakes Toxicology and Ecology Division (GLTED) Lab (AID 2283987; active = hit-call score of the fitted dose curve at least 0.9, where 1 is the maximum;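 also: isolated human DIO1 enzyme in a cell-free setup rather than cells; enzyme activity read as free iodide liberated from substrate via Sandell-Kolthoff colorimetry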)
How it was run: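 Inhibition of human deiodinase 1 is scored as reduced iodide liberation after a 3 h enzyme–chemical incubation, detected colorimetrically by the Sandell-Kolthoff reaction against DMSO controls.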

[2] = target: Nucleoli Translocation, AR (gene 367) (UniProt P10275); assay: UPITT_HCI_U2OS_AR_TIF2_Nucleoli_Agonist: University of Pittsburgh U2OS Androgen Receptor-Transcriptional Intermediary Factor 2 (AR-TIF2) Agonism High Content Imaging Assay for Nucleoli Translocation (AID 2283998; active = hit-call score of the fitted dose curve at least 0.9, where 1 is the maximum)
Sequence of Nucleoli Translocation, AR (gene 367) (P10275 whole entry, looked up): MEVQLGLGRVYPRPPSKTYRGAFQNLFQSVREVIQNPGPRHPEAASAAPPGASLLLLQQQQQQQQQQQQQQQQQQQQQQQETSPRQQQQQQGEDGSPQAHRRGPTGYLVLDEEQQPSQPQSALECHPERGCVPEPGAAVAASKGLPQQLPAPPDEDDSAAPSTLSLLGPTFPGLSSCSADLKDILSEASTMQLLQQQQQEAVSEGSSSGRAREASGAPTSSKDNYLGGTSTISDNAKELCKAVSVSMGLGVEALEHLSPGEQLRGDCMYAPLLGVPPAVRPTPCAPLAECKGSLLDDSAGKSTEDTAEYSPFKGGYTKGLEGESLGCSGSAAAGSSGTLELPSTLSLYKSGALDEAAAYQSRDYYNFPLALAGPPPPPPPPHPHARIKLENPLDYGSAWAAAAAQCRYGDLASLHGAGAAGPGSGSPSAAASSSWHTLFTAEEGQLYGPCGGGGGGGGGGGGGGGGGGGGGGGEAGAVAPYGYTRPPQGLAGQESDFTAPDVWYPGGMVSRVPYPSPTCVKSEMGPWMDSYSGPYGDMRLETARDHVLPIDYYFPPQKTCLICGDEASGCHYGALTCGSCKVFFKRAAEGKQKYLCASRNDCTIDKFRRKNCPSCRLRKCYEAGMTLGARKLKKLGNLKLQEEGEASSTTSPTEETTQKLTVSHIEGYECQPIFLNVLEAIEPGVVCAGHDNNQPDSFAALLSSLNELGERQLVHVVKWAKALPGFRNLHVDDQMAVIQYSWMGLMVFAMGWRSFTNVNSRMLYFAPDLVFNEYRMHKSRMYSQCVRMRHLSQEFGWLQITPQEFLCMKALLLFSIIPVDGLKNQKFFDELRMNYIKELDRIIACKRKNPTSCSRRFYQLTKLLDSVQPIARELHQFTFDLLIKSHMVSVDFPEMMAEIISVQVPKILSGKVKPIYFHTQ
How it was run: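 Readout is red (AR-RFP) fluorescence localized to nucleoli, measured by high-content imaging and analysed for increase relative to DMSO. Compound series spanned 0.195 to 50 uM final in 0.5% DMSO.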

[3] = target: Ratio of Nucleoli Translocation and Cytoplasm, AR (gene 367) (UniProt P10275); assay: UPITT_HCI_U2OS_AR_TIF2_Nucleoli_Cytoplasm_Ratio_Antagonist: University of Pittsburgh U2OS Androgen Receptor-Transcriptional Intermediary Factor 2 (AR-TIF2) Antagonism High Content Imaging Assay for Ratio of Nucleoli Translocation and Cytoplasm (AID 2283999; active = hit-call score of the fitted dose curve at least 0.9, where 1 is the maximum;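 also: antagonists lower the DHT-driven ratio of nucleolar to cytoplasmic red signal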)
Sequence of Ratio of Nucleoli Translocation and Cytoplasm, AR (gene 367) (P10275 whole entry, looked up): as above
How it was run: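 This antagonist-mode endpoint tracks AR-RFP localisation, the nucleolus-to-cytoplasm intensity ratio, in TIF2-GFP-coexpressing U2OS cells. DMSO stays at or below 0.5%; testing spans 20 uM single-dose and 0.195–50 uM series, with DHT setting the activity baseline.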

[4] = CCTE_Shafer_MEA_acute_spike_number: CCTE's Neural Acute Assay for Total Number of Spikes, Shafer Lab (AID 2284008);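 as to AC50: curve fitted for decrease in spike count so AC50 reflects inhibitors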
How it was run: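 Read-out is the total spike count over 40 min, expressed as percent change from each well's own pre-treatment baseline and fitted in the loss direction against DMSO. Rat cortical neurons were exposed at 0.03-40 uM on DIV 13 or 15.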

[5] = CCTE_Harrill_HTTr_Viability_MCF7: CCTE's 6-hour Cell Viability Assessment for the High-Throughput Transcriptomics (HTTr) Platform, in MCF-7 cells cultured in DMEM + 10% fetal bovine serum, Harrill Lab (AID 2284010)
How it was run: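 Eight-point concentration series, six-hour exposure. Propidium iodide exclusion imaged to assess membrane integrity as a cytotoxicity readout; bidirectional fitting was done with DMSO as negative control and activity baseline.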

[6] = CCTE_Harrill_HTTr_Apoptosis_MCF7: CCTE's 6-hour Apoptosis Assessment for the High-Throughput Transcriptomics (HTTr) Platform, in MCF-7 cells cultured in DMEM + 10% fetal bovine serum, Harrill Lab (AID 2284011)
How it was run: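 MCF-7 (DMEM + 10% FBS), 384-well; 8-pt dilution series, 6 h chemical exposure; caspase-3/7 activation via CellEvent Caspase 3/7 Green, HCI; bidirectional fit vs DMSO.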

[7] = CCTE_Harrill_HTTr_CellCount_MCF7: CCTE's Cell Proliferation Assessment for the High-Throughput Transcriptomics (HTTr) Platform, Harrill Lab (AID 2284012; active = hit-call score of the fitted dose curve at least 0.9, where 1 is the maximum;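 also: count of Hoechst-stained nuclei per well by high-content imaging in MCF-7 cells; cells exposed to compound for six hours; intended direction is loss of nuclei count meaning fewer cells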)
How it was run: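 For this full-screen endpoint, MCF-7 cultures received eight compound dilutions for six hours. Well nuclei counts from Hoechst imaging were analyzed relative to DMSO.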

[8] = CCTE_Shafer_MEA_acute_burst_number: CCTE's Neural Acute Assay for Single-Electrode Bursts, Shafer Lab (AID 2284013)
How it was run: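 Burst totals were derived with adaptive spike detection (8x rms threshold) on filtered signals from rat cortical cultures; change relative to pre-treatment baseline after 40-min compound exposure (0.03-40 uM) was fitted in the negative direction against DMSO.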

[9] = CCTE_Shafer_MEA_acute_burst_duration_mean: CCTE's Neural Acute Assay for Mean Burst Duration, Shafer Lab (AID 2284014);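 also: hits are decreases in mean burst duration relative to DMSO controls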
How it was run: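 Acute exposure of mature rat cortical networks (DIV 13 or 15) grown on microelectrode arrays to 0.03-40 uM compound. Mean burst duration compared with the 40-min pre-dose baseline over a 40-min post-dose recording at 37 C.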

[10] = CCTE_Shafer_MEA_acute_per_burst_spike_number_mean: CCTE's Neural Acute Assay for Average Number of Spikes Per Burst, Shafer Lab (AID 2284015);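 also: hits are decreases in mean spikes per burst versus baseline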
How it was run: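 Primary rat cortical neurons on 48-well MEA plates, treated on DIV 13 or 15 at 0.03-40 uM. Spontaneous activity recorded 40 min before and 40 min after compound at 37 C; percent change in mean spikes per single-electrode burst per well, fitted in the loss direction versus DMSO.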

[11] = CCTE_Shafer_MEA_acute_interburst_interval_mean: CCTE's Neural Acute Assay for Mean Interburst Interval, Shafer Lab (AID 2284016);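 also: percent change of mean interburst interval versus each well's own pre-dose baseline; curves fitted for decrease in interburst interval relative to DMSO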
How it was run: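 Primary rat cortical neurons on 16-electrode MEA wells were recorded 40 min at baseline on DIV 13 or 15, then 40 min after compound (0.03-40 uM), at 37 C. Value is percent change in mean interburst interval per well, DMSO as negative control.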

[12] = CCTE_Shafer_MEA_acute_burst_percentage_mean: CCTE's Neural Acute Assay for Percentage of Spikes in a Burst, Shafer Lab (AID 2284017);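 as to AC50: curve fitted for loss of signal so potency reflects decreased burst percentage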
How it was run: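 Primary rat cortical neurons on 16-electrode MEA wells; 40 min baseline recorded at DIV 13 or 15, then 40 min after compound (0.03-40 uM) at 37 C. Well-mean fraction of spikes in single-electrode bursts; percent change from baseline, DMSO as negative control.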

[13] = CCTE_Shafer_MEA_acute_burst_percentage_std: CCTE's Neural Acute Assay for Standard Deviation of Burst Percentage, Shafer Lab (AID 2284018);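 also: fitted in the negative direction so actives lower burst percentage SD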
How it was run: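 Primary rat cortical neurons on 16-electrode MEA wells were recorded 40 min at baseline (DIV 13 or 15), then 40 min after compound (0.03-40 uM), at 37 C. Well value is SD across electrodes of spikes-in-bursts/total spikes; endpoint is percent change, DMSO-referenced.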

[14] = CCTE_Shafer_MEA_acute_per_network_burst_spike_number_mean: CCTE's Neural Acute Assay for Average Number of Spikes in a Network Burst, Shafer Lab (AID 2284019);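 as to AC50: curve fitted for loss of signal so actives reduce spikes per network burst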
How it was run: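 Acute exposure of rat primary cortical networks (DIV 13/15) on MEAs; adaptive spike detection at 8x rms noise, 37 C. Percent change in spikes per network burst after 40 min with compound (0.03-40 uM), negative direction vs DMSO.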

[15] = CCTE_Shafer_MEA_acute_per_network_burst_spike_number_std: CCTE's Neural Acute Assay for Standard Deviation of Number of Spikes in a Network Burst, Shafer Lab (AID 2284020);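 also: fitted for decrease in spike-number SD versus DMSO so actives lower it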
How it was run: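 Acute MEA exposure, rat cortical neurons, 0.03-40 uM. Per-well % change versus own baseline; DMSO as negative control.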

[16] = CCTE_Shafer_MEA_acute_per_network_burst_electrodes_number_mean: CCTE's Neural Acute Assay for Mean Number of Electrodes in a Network Burst, Shafer Lab (AID 2284021);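 also: curves fitted for decreases only so hits reduce electrodes per burst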
How it was run: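 Primary rat cortical networks, mwMEA, 37 C. 20 min stabilization, 40 min baseline, compound 0.03-40 uM, 40 min re-record. Wells need >=10 active electrodes; percent change per well, negative fitting direction.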

[17] = target: Ratio of Nucleoli Translocation and Cytoplasm, AR (gene 367) (UniProt P10275); assay: UPITT_HCI_U2OS_AR_TIF2_Nucleoli_Cytoplasm_Ratio_Agonist: University of Pittsburgh U2OS Androgen Receptor-Transcriptional Intermediary Factor 2 (AR-TIF2) Agonism High Content Imaging Assay for Ratio of Nucleoli Translocation and Cytoplasm (AID 2284000; active = hit-call score of the fitted dose curve at least 0.9, where 1 is the maximum;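 also: hits raise the red nucleolar to cytoplasm ratio above vehicle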)
How it was run: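 Primary screen at 20 uM final (0.2% DMSO), then triplicate confirmation and dose-response from 0.195 to 50 uM final (0.5% DMSO). Cells: U2OS with AR-RFP and TIF2-GFP. Endpoint is the nucleoli/cytoplasm red-fluorescence ratio, gain-of-signal vs DMSO.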

[18] = CCTE_Simmons_MITO_basal_resp_rate: CCTE's HepG2 Seahorse XF Respirometric Screening Assay at Basal Respiratory State, Simmons Lab (AID 2284001); settings: actives raise or lower the signal
How it was run: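 Readout is oxygen consumption rate after test compound injection, measured by Seahorse XF in HepG2 cells. Seven concentrations from 125 nM up to 100 uM final are tested, and activity in either direction is fitted against DMSO.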

[19] = CCTE_Simmons_MITO_max_resp_rate: CCTE's HepG2 Seahorse XF Respirometric Screening Assay at Maximal Respiratory State [uncoupled], Simmons Lab (AID 2284002); settings: actives raise or lower the signal
How it was run: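 Read-out is oxygen consumption rate at maximal respiration, taken after FCCP uncoupling of compound-treated HepG2 cells. Seven final concentrations from 125 nM to 100 uM were tested, each in three biological replicates.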

[20] = CCTE_Simmons_MITO_viability: CellTiter-Glo Viability Assessment for CCTE's HepG2 Seahorse XF Respirometric Screening Assay [post-hoc], Simmons Lab (AID 2284007; active = hit-call score of the fitted dose curve at least 0.9, where 1 is the maximum)
How it was run: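 Post-hoc viability check on the HepG2 respirometry plates: luciferase-based ATP signal measured once, after 90 min compound exposure spanning 125 nM–100 uM final. Activity was referenced to DMSO as baseline.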

Measured: AC50

COP(=S)(OC)SCn1nnc2ccccc2c1=O
active: [1] 47.3 µM | [14] 24.1 µM
inactive: [2] | [3] | [4] | [5] | [6] | [7] | [8] | [9] | [10] | [11] | [12] | [13] | [14] | [15] | [16]

COC(=O)c1c(C(F)F)nc(C(F)(F)F)c(C2=NCCS2)c1CC(C)C
inactive: [2] | [17] | [5] | [7]

Nc1c(Cl)c(F)nc(OCC(=O)O)c1Cl
not listed: [1] | [6] | [20]
inactive: all other assays above

OC(c1ccc(Cl)cc1)(c1ccc(Cl)cc1)C(Cl)(Cl)Cl
inactive: [7] | [9] | [10] | [11] | [13] | [14]
active: [1] 70.4 µM | [4] 1.83 µM | [5] 38.6 µM | [8] 2.08 µM | [12] 4.81 µM | [15] 20 µM | [16] 20 µM

COCc1cnc(C2=NC(C)(C(C)C)C(=O)N2)c(C(=O)O)c1 (centres undefined)
inactive: [2] | [17] | [5]

CO/N=C(/C1=NOCCO1)c1ccccc1Oc1ncnc(Oc2ccccc2Cl)c1F
active: [18] 6.74 µM | [19] 4.35 µM | [4] 7.05 µM | [10] 20 µM | [12] 20 µM
not listed: [1] | [2] | [3] | [17]
inactive: all other assays above

CC1(C)C(C=C(Cl)Cl)C1C(=O)OC(C#N)c1cccc(Oc2ccccc2)c1 (centres undefined)
active: [11] 4.16 µM | [12] 1.57 µM | [16] 0.622 µM
not listed: [1] | [2] | [3] | [17]
inactive: all other assays above

CC(C)(C)C(=O)C(Oc1ccc(Cl)cc1)n1cncn1 (centres undefined)
inactive: [20] | [5] | [6] | [7]
active: [18] 40.6 µM | [19] 47.2 µM

CC1(C)CCC(=Cc2ccc(Cl)cc2)C1(O)Cn1cncn1 (centres undefined)
active: [2] 9.87 µM | [17] 15.9 µM
not listed: [1] | [6] | [7] | [18] | [19] | [20]
inactive: all other assays above

COC(=O)N(C(=O)N1CO[C@@]2(C(=O)OC)Cc3cc(Cl)ccc3C2=N1)c1ccc(OC(F)(F)F)cc1
active: [4] 8.32 µM | [11] 15 µM | [12] 28.9 µM
not listed: [1] | [2] | [6] | [18] | [19] | [20]
inactive: all other assays above

COCC(C)N(C(=O)CCl)c1c(C)csc1C (centres undefined)
inactive: [19] | [20] | [5]
active: [18] 55.3 µM

Cc1ccc(N=CN(C)C=Nc2ccc(C)cc2C)c(C)c1
active: [4] 0.126 µM | [9] 4.21 µM | [10] 0.308 µM | [11] 0.16 µM | [14] 0.427 µM | [15] 4.1 µM
not listed: [1] | [2] | [3] | [17] | [20]
inactive: all other assays above
